Source: PubChem (several laboratories)
Compounds with a hit are over-represented: about 0.75% of the library has one in this group of screens.
BioA inh-1: BioA (M. tuberculosis) enzyme inhibition | inhibition, % at 9.99 µM | 360,000 compounds, 0.096% hits | purified M. tuberculosis BioA enzyme, plate reader; in the data active means inhibition above about 40%; inconclusive means no clear call, values can overlap the other calls
Mtb hypoxia inh: reduces hypoxia-regulated biosensor signal in M. tuberculosis; M. tuberculosis hypoxia-regulated fluorescent reporter, fluorescence; fluorescence inhibition, % (no concentration beside the values); 300,000 compounds, 0.1% hits; AID 1159583; in the data active means fluorescence inhibition mostly above about 23%, no sharp cut-off; inactive means mostly below about 17%
Y pestis TopoI: blocks Yersinia pestis topoisomerase I activity. activity, % at 10 µM. 360,000 compounds, 0.064% hits. AID 504884. Y. pestis Topo-I cleavage product accumulation, plate reader; in the data active means activity above about 50%, passing the limit was not always enough; inconclusive means no clear call, values can overlap the other calls
ugtP null kill: growth inhibition of S. aureus ugtP deletion strain. S. aureus RN4220 ugtP deletion, OD600 growth, 16 h. growth inhibition, % (concentration not given with the values). 330,000 compounds, 0.54% hits. AID 1259309; in the data active means growth inhibition above about 68%;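 further: plate controls were untreated wells for no effect and antibiotic for full effect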
RN4220 kill: S. aureus RN4220 growth inhibition | OD600, 16 h | inhibition, % (concentration not given with the values) | 330,000 compounds, 0.33% hits; in the data active means inhibition above about 85%;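 further: plate controls were untreated cells for no effect and reference antibiotic for full effect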
TcdB inh: TcdB glycohydrolase inhibition | TcdB glycohydrolase enzymatic assay, plate reader | inhibition, % at 9.99 µM | 350,000 compounds, 0.24% hits; in the data active means inhibition above about 10%
Target sequence (P18177 whole entry, looked up): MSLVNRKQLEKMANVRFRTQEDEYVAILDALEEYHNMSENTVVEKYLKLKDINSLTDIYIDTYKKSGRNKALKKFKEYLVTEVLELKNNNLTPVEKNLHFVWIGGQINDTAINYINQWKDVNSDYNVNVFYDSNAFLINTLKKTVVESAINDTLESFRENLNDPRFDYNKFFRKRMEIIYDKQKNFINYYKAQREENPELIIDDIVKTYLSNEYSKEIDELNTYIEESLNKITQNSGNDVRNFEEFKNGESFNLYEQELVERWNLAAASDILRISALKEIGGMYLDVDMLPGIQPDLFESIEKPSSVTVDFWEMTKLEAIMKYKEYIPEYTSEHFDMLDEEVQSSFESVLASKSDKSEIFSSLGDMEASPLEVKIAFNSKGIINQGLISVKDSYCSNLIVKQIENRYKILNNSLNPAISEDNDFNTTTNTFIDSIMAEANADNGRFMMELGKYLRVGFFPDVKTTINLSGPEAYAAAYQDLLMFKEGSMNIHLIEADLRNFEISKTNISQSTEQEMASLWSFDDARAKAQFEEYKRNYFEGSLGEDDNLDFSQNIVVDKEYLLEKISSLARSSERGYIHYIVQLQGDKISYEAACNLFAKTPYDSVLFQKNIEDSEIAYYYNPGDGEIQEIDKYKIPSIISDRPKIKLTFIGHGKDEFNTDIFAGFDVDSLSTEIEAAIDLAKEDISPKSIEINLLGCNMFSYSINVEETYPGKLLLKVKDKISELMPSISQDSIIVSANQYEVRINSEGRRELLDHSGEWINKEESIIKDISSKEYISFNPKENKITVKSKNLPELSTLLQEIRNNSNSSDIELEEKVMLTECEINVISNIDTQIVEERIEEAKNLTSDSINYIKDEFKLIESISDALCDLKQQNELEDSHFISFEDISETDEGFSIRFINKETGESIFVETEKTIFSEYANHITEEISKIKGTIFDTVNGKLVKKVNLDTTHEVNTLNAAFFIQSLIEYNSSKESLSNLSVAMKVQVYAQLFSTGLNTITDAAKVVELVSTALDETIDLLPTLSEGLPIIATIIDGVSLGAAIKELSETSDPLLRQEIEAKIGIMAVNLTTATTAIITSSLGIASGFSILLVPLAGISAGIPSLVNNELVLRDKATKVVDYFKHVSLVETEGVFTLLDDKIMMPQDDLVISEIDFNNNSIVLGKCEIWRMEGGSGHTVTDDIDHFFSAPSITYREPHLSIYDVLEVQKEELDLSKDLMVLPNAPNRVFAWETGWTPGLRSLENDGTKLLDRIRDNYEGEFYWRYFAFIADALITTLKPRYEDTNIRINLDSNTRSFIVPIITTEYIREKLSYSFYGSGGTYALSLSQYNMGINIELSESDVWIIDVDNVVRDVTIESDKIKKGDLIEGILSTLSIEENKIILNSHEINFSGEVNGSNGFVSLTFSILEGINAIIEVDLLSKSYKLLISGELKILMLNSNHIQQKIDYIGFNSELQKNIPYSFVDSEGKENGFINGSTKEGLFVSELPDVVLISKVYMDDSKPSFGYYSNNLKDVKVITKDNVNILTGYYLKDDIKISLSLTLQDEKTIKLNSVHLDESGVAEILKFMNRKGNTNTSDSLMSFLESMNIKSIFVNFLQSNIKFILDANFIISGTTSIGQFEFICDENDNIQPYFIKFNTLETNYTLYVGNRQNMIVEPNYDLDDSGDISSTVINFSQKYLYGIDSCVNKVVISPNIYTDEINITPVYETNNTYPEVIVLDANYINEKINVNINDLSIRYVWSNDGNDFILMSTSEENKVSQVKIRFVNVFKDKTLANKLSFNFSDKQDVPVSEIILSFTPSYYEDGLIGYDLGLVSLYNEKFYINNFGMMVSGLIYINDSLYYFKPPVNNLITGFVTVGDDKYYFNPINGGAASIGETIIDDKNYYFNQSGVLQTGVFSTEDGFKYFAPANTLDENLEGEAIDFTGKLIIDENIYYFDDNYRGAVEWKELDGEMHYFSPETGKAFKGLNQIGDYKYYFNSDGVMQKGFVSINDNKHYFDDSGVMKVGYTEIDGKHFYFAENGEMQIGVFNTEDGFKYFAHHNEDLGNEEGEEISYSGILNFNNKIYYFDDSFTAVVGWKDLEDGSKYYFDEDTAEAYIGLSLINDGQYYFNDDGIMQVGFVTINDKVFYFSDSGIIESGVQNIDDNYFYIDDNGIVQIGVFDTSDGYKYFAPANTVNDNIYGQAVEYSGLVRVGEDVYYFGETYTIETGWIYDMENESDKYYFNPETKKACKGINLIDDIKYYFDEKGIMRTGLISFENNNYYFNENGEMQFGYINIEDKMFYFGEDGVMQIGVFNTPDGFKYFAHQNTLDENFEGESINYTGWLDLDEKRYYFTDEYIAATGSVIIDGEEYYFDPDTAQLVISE
BioA inh-2: inhibitors of Mycobacterium tuberculosis BioA enzyme | shares compounds with BioA inh-1 | purified BioA enzyme, plate reader, dose response | max activity, % | 310 tested, under 10 active | AID 651679;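 further: top concentration of the dilution series was 10 µM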
HepG2 cytotox: kills HepG2 cells; 310 tested, under 10 active; max activity, %; HepG2 cytotoxicity, plate reader; shares compounds with BioA inh-1
3T3 cytotox 5: kills NIH3T3 cells; activity change, negative = cytotoxicity, % at 26 µM; shares compounds with BioA inh-1; NIH3T3 cytotoxicity, plate reader; 310 tested, under 10 active
Starred values were filed as active, the others as inactive; i = inactive; ? = inconclusive; nt = not tested or not shown; [ ] = another dose, or the depositor's remark. Unless noted, how the calls were made is not given here.

SMILES	BioA inh-1	Mtb hypoxia inh	Y pestis TopoI	ugtP null kill	RN4220 kill	TcdB inh	BioA inh-2	HepG2 cytotox	3T3 cytotox 5
CC(=NNC(=O)c1cccc(F)c1)c1cccc(NC(=O)c2ccc(F)cc2)c1	nt	-12	nt	1	3	nt	nt	nt	nt
CCC(=O)NC(=S)NNC(=O)c1ccc(OC)cc1	-1	0	-1	-4	11	nt	nt	nt	nt
COc1ccc(Nc2c(-c3ccc(OC)cc3)nc3cnccn23)cc1	46*	5	13	2	4	1	-7	-6	1
C=CCOc1cccc(CNc2ccc3[nH]c(=O)[nH]c3c2)c1	0	nt	-1	nt	nt	24*	nt	nt	nt
Cc1c(NC(=O)c2cc3ccccc3o2)cccc1-n1cnnn1	46*	nt	6	nt	nt	1	-5	-20	3
Cc1ccc(NC(=O)CSc2nc(=O)n(CCCN3CCOCC3)c3c2CCCC3)cc1F	47*	13	24	14	6	1	2	9	7
OCCC1CC(O)C(O)[C@@]2(Cc3ccccc3CO2)O1 (some centres undefined)	nt	19	nt	3	7	nt	nt	nt	nt
Cc1ccc2nc(Nc3ccccc3)c(C=NO)c(=O)n2c1	nt	nt	nt	-14	4	nt	nt	nt	nt
CCc1nc2ccc(Br)cc2c(=O)n1-c1ccccc1C(F)(F)F	60*	nt	-1	8	0	2	-7	?	1
Oc1c(Br)cc(Br)cc1C=NNc1ccc(Cl)nn1	nt	-8	nt	100*	21	nt	nt	nt	nt
O=C(NN=C/C=C\c1ccc([N+](=O)[O-])cc1)c1cccnc1	nt	7	nt	3	0	nt	nt	nt	nt
CCC(Sc1nc2ccsc2c(=O)n1Cc1ccc(C(=O)O)cc1)C(=O)Nc1cccc(OC)c1 (centres undefined)	75*	nt	-3	nt	nt	-1	-6	-11	-1
N#CC(=NNc1cccc([N+](=O)[O-])c1)C(=O)c1ccc(Br)cc1	nt	19	nt	89*	94*	nt	nt	nt	nt
CC1CCC(C(C)C)C(OC(=O)CSc2nccc(=O)[nH]2)C1 (centres undefined)	-1	3	-1	-13	12	nt	nt	nt	nt
O=C(c1cc(S(=O)(=O)N2CCOCC2)c(Cl)cc1Cl)N1CCN(S(=O)(=O)c2cccc(F)c2)CC1	2	-1	30	-5	-2	7	nt	nt	nt
CCCc1c(OCCCOc2ccc(OCC(=O)O)cc2)ccc(C(C)=O)c1O	79*	-12	6	-14	14	1	-8	7	2
O=C(CSc1nc2ccccc2c(=O)n1-c1ccccc1)N1CCN(CCO)CC1	50*	8	-6	1	7	nt	-5	?	0
CC1C(=O)C(C)C(c2ccccc2)N(N=O)C1c1ccccc1 (centres undefined)	nt	nt	6	nt	nt	-3	nt	nt	nt
CN1CCN(CCCCC(=O)c2ccccc2)CC1	-1	nt	-3	3	4	nt	nt	nt	nt
CCN1[C@H](C(=O)NCc2ccccc2)[C@@H](CO)[C@@H]2Cn3c(ccc(-c4cccnc4)c3=O)[C@@H]21	41*	nt	nt	nt	nt	1	32	i	6
NS(=O)(=O)c1ccc(NN=Cc2ccncc2)cc1	nt	9	nt	10	2	nt	nt	nt	nt
CN(C)c1ccc(-c2ccc([C@H]3[C@@H]4C=CCC[C@@]4(C)C(=O)N3Cc3ccccc3)c(F)c2)cc1	-2	nt	-9	nt	nt	0	nt	nt	nt
O=C(c1ccc2c(c1)OCO2)N1CC[C@@H]2[C@H](CO)Nc3ccc(-c4ccc(F)cc4)cc3[C@@H]21	90*	nt	nt	nt	nt	1	-7	i	-13
COc1ccccc1CNC(=O)CC(C)=NNC(=O)Cc1ccc(OC)c(OC)c1	nt	nt	nt	6	7	nt	nt	nt	nt
CCc1ccccc1NC(=O)C1CCCN1S(=O)(=O)c1ccc2c(c1)n(C)c(=O)c(=O)n2C (centres undefined)	0	9	5	2	5	-1	nt	nt	nt
SMILES	BioA inh-1	Mtb hypoxia inh	Y pestis TopoI	ugtP null kill	RN4220 kill	TcdB inh	BioA inh-2	HepG2 cytotox	3T3 cytotox 5
CCNC(=O)[C@@H]1[C@@H](CO)[C@@H]2Cn3c(ccc(-c4cccnc4)c3=O)[C@@H]2N1Cc1ccc2c(c1)OCO2	64*	nt	nt	nt	nt	1	3	i	6[23.5 µM]
COc1ccc(NC(=O)Nc2ccc3c(c2)C(=O)N(C(C)CO)CC(C)C(CN(C)C(=O)Nc2c(C)noc2C)O3)cc1 (centres undefined)	nt	6	nt	-8	5	nt	nt	nt	nt
C[C@@H]1CN([C@H](C)CO)C(=O)c2cccc(N(C)C)c2O[C@H]1CN(C)C(=O)Nc1ccc(C(F)(F)F)cc1	2	nt	nt	nt	nt	0	nt	nt	nt
O=[N+]([O-])c1ccc(C=Nc2cccc3ccccc23)s1	1	11	-2	97*	98*	nt	nt	nt	nt
CCC(=O)NC(c1ccc(C)cc1)c1cc([N+](=O)[O-])c2cccnc2c1O (centres undefined)	-3	5	9	95*	94*	nt	nt	nt	nt
O=C(O)CCS(=O)(=O)c1nc(-c2cccs2)cc(C(F)(F)F)n1	57*	12	7	11	4	-2	-7	-9	-2
Cc1csc(NC(=O)c2cc3ccccc3o2)n1	-1	-10	3	-18	-4	0	nt	nt	nt
Cc1cc(C(=O)CSc2nncs2)c(C)n1-c1ccc2c(c1)OCO2	49*	-5	35	-6	2	nt	-10	10	-6
NCCCCC(C(=O)N1CCNCC1)n1cc(C(N)CO)nn1 (centres undefined)	nt	1	nt	-1	2	nt	nt	nt	nt
N#Cc1ccc(-c2ccc3c(c2)[C@@H]2[C@@H](CCN2C(=O)c2ccc(F)cc2)[C@@H](CO)N3)cc1	40*	nt	nt	nt	nt	nt	5	i	-6
COCCNC(=O)C[C@@H]1CC[C@@H]2[C@H](COc3ccc(NC(=O)Nc4cccc(F)c4)cc3C(=O)N2C)O1	45*	nt	nt	nt	nt	0	?	i	9
COc1cc(/C=C/C(=O)Nc2cccnc2)cc(OC)c1OC	50*	1	3	17	-3	2	-4	-7	-3
Fc1cccc(NC(=S)NNc2ccccc2)c1	2	-3	-1	4	-2	-1	nt	nt	nt
CC(=O)OCC(=O)N1N=C(c2ccc3ccccc3c2)CC1c1ccccc1 (centres undefined)	nt	-5	13	-32	-4	0	nt	nt	nt
Cc1cc2c(c(=O)n1Cc1cccnc1)C(c1cccs1)C(C#N)=C(N)O2 (centres undefined)	64*	nt	-11	3	1	nt	-8	22	8
O=C(CSc1nnc(COc2ccc(Cl)cc2)o1)N1CCCC1	-1	3	-1	4	4	1	nt	nt	nt
